Measured values published in PubChem BioAssay AID1159606 (Sanford-Burnham Center for Chemical Genomics, 2016).
In all, about 360,000 compounds went through this assay and about 7,300 (2%) were called active. The sample as a whole holds a higher share of actives than the screen did. Values without a mark were called inactive. Rule as the data show it: active = inhibition above about 50%; inactive = the rest.

assay: blockers of TWEAK-induced Fn14 reporter activity – luciferase reporter cells, uHTS, primary screen (AID 1159606); settings: TWEAK-stimulated Fn14 reporter cells, luciferase luminescence, 8 h; at 10 µM; hits give high values

SMILES | inhibition
Cc1nn(-c2ccccc2)c(C)c1NC(=O)COC(=O)c1cc(Cl)ccc1O | 1.71%
Cc1noc(C)c1-c1nc(CSc2ccc(Cl)cc2)no1 | -29%
COc1ccc(C)cc1NC(=O)NCCCCc1ccccc1 | -2.36%
O=C1c2ccncc2C(=O)N1C1CCCCC1 | -3.74%
CCCCc1ccc(NS(=O)(=O)c2cccc(C(=O)N3CCCN(C)CC3)c2)cc1 | 13.3%
Cc1ccc(-c2nc(-c3cccnc3)sc2CC(=O)Nc2ccc(C)c(Cl)c2)cc1 | -0.71%
COc1ccc(CN(Cc2ccco2)S(=O)(=O)c2ccc(S(=O)(=O)N3CCCC3)cc2)cc1 | -30.2%
Cc1ccc(Cc2c(-c3ccco3)nc3ccc(Cl)cn23)cc1 | 48.4%
Cc1ccc2cc(C)c(N3CCN(c4ccc(F)cc4)CC3)nc2c1 | 8.39%
c1ccc(-c2cc3c(NCC4COc5ccccc5O4)ncnc3s2)cc1 (stereo not drawn) | 77.3% (active)
COc1ccc(C2NC(=S)NC3=C2CCc2ccccc23)cc1OC (stereo not drawn) | 9.33%
CCN(CC)C(=O)CC1(c2ccccc2OC)CCOC(C(C)C)C1 (stereo not drawn) | -4.31%
Cc1cc(Br)ccc1NC(=O)c1sc2ncn(CC(=O)N3CCN(c4ccccn4)CC3)c(=O)c2c1C | 9.08%
CCCCN(CC)C(=O)C1CCCN(S(=O)(=O)c2cccc3nsnc23)C1 (stereo not drawn) | -6.36%
CCOC(=O)N1C(=O)C[C@](Sc2ccc(C)cc2)(C(=O)OC)[C@H]1c1ccccc1 | 14.7%
CCc1nc2ccccc2c(C(=O)NCc2ccc(OC)cc2)c1C | -1.16%
COCCCn1cc(CN2CC(N(C)C)CS2(=O)=O)nn1 (stereo not drawn) | 20.9%
COc1ccc(CCNc2cc(N3CCN(C(=O)c4ccccc4OC)CC3)ccc2[N+](=O)[O-])cc1OC | 94.3% (active)
O=C(O)c1ccc(/C=C2\SC(=S)N(NC(=O)c3ccc(Br)cc3)C2=O)cc1 | 2.06%
Cc1nc2ccccc2c(=O)n1NC(=O)c1ccc(Cl)c([N+](=O)[O-])c1 | 32.6%
Clc1ccc(-c2cccc3nccn23)cc1 | -3.21%
Nn1c(SCC(=O)Nc2ccc3c(c2)CCC3)nnc1C1CC1 | 1.14%
O=C(CCNC(=O)Cn1ccc2ccccc2c1=O)NCCC1=CCCCC1 | -2.43%
Cc1cccc(NC(=O)Cn2cc(C(=O)c3ccco3)c3ccccc32)c1 | -6.45%
CC(C)c1ccc(OCC(O)Cn2cnc3ccccc32)cc1 (stereo not drawn) | -16.5%

SMILES | inhibition
Cc1ccc(N/C=C/C(=O)c2ccccc2)cc1C | 66.8% (active)
Cc1ccc(C(=O)Nc2ccc3c(c2)OCCO3)cc1S(=O)(=O)N1CCOCC1 | -15.2%
Cc1ccc2cc3cc(C(=O)N4CCCCCC4)oc3nc2c1 | 50.1% (active)
CCCCCc1c(Cc2ccccc2)ncn1CCc1ccccc1OC | 24.1%
OCCC1CN(Cc2cccc(O)c2)CCN1CCc1ccccc1 (stereo not drawn) | 15.9%
COc1cccc(/C=C(/CC(=O)Nc2ccc(N3CCOCC3)cc2)c2nc3ccccc3s2)c1 | 62.8% (active)
O=c1ccc2c(-c3ccccc3S(=O)(=O)O)c3ccc(O)c(O)c3oc-2c1O | 78% (active)
O=C(CNC(=O)c1cccnc1)N/N=C/c1cc(Br)c(O)c(Br)c1 | -15.2%
CCCCCCN1CCN(C2CN(Cc3cn(CCCCCC)nn3)S(=O)(=O)C2)CC1 (stereo not drawn) | 6.81%
COC(=O)Nc1ncc(CN2CCCCC2)s1 | 1.88%
Cn1cnc2c1c(=O)n(Cc1c(Cl)cccc1Cl)c(=O)n2C | -7.11%
O=C1OC(Oc2ccc(Br)cc2)(c2ccccc2)c2ccccc21 (stereo not drawn) | 7.48%
C(=N\Nc1ccc2ccccc2n1)/c1ccc2c(c1)OCO2 | 86.3% (active)
O=C(NCc1ccccc1)[C@@H]1CSC2c3ccccc3C(=O)N21 (stereo partly drawn) | 8.08%
Cc1ccc(CNC(=O)CCCNC(=O)c2ccc(Cl)cc2)n1C | -27.7%
O=S1(=O)CSCS(=O)(=O)C1 | -11.8%
CCCCCCN1CCN(C2CN(Cc3cn(Cc4ccc(F)cc4)nn3)S(=O)(=O)C2)CC1 (stereo not drawn) | 8.31%
CC(=O)OCC(C)n1c(=O)c2ccccc2n1C(C)=O (stereo not drawn) | 2.6%
COc1cccc(-c2ccc(SCC(=O)N3CCN(c4ccccc4)CC3)nn2)c1 | -23.8%
CSc1nnc(SCc2nc3sc(C(=O)O)c(C)c3c(=O)[nH]2)s1 | 15.4%
CC(C)(C)C1C/C(=C/c2ccco2)C(=O)/C(=C/c2ccco2)C1 (stereo not drawn) | 9.75%
CCOC(=O)N1CCN(C(c2ccnc3ccccc23)c2nnnn2-c2c(C)cccc2C)CC1 (stereo not drawn) | 8.32%
COc1cccc(NC(=O)CC(c2ccc(OC(C)C)cc2)c2ccccc2OC)c1 (stereo not drawn) | -21.3%
CCOC(=O)C1CCCN(C(=O)c2cc(-c3cccs3)oc2C)CC1 (stereo not drawn) | 31.6%
O=C(Nc1ccc2c(c1)OCCO2)C(C1CC1)N1CCC(Cc2ccccc2)CC1 (stereo not drawn) | -6.47%

SMILES | inhibition
COc1cc(OC)cc(C(=O)NCCSCc2ccc(Cl)cc2)c1 | 0.23%
CC(NC(=O)COC(=O)c1ccc(Cl)cc1O)c1ccc(F)cc1 (stereo not drawn) | -8.36%
O=C(Nc1ccc(OC(F)(F)F)cc1)c1ccc2c(c1)no[n+]2[O-] | 60.4% (active)
CCN(CC)CCNC(=O)c1ccc(NS(=O)(=O)c2ccc3c(c2)OCCO3)cc1 | 2.79%
COC(=O)c1ccc(NCc2cc(O)ccc2O)cc1 | 88.9% (active)
COc1ccc(NC(=O)C2C3CCC(O3)C2C(=O)O)cc1OC (stereo not drawn) | 2.27%
O=C(Nc1ccccc1Cl)/C(Cl)=C(\Cl)S(=O)c1ccccc1 (stereo not drawn) | 105% (active)
Cc1[nH]c(=O)c(C(=O)/C=C/c2ccccc2)c2c1CCCC2 | 83.9% (active)
Clc1ccc(-c2nnc(SCc3nc4ccccc4s3)o2)cc1 | -3.77%
OCCNCCOc1ccc(Cl)c(Cl)c1 | 5.07%
Cc1ccc(C)c(N2CCN(C(=O)CCCCCn3c(=S)[nH]c4ccc(N5CCOCC5)cc4c3=O)CC2)c1 | 88.1% (active)
CC1CCCN(c2ccc(C(=O)NCCc3ccccc3)cn2)C1 (stereo not drawn) | 6.92%
CCOc1ccc(NCCC(=O)c2ccc3c(c2)OCO3)cc1 | -3.49%
COc1ccc(N(C)C(=O)CCS(=O)(=O)c2cccc3nsnc23)cc1 | 36.5%
N/C(=N\OC(=O)c1ccc([N+](=O)[O-])cc1)c1ccccn1 | 77.4% (active)
Cc1nnsc1C(=O)NCc1c(F)cccc1Cl | 21.4%
O=S1(=O)CCOC[C@H](CC2CCCCC2)N1Cc1ccc(F)cc1 | 3.84%
COc1ccc(OC)c(NC(=O)c2ccc3c(c2)CCN3S(C)(=O)=O)c1 | -3.45%
CN1OC[C@@H]2CN(S(=O)(=O)c3cccc4ccccc34)[C@H](c3ccc(N4CCCCC4)cc3)C[C@@H]21 | -7.73%
Cc1ccc(N2C(=O)CC(Nc3cccc4ccccc34)C2=O)cc1 (stereo not drawn) | 51.9% (active)
CCC1CCCCN1C(=O)Nc1cccc(NC(=O)N2CCCCC2CC)c1 (stereo not drawn) | -4.07%
COC(=O)c1ccccc1NC(=O)CSc1n[nH]c(-c2ccncc2)n1 | -4.67%
O=C(CCl)NNc1cccc(Cl)n1 | -23.4%
Cc1nn(-c2ccccc2)c(Cl)c1/C=C/C(=O)c1ccc(O)cc1 | 57.3% (active)
Nc1nc(-c2sc3nc4c(cc3c2N)CCCC4)nc(N2CCOCC2)n1 | -10.3%

SMILES | inhibition
CCN1C[C@@H]2[C@@H]3C(=O)N(C)C(=O)[C@@H]3[C@](C)(C1=O)N2C(=O)c1ccccc1 | 11.5%
CCOC(=O)CSc1nnc(NC(=O)c2cccc(S(=O)(=O)N3CCCCC3)c2)s1 | 41.9%
CC(C)CN(CC(C)C)CC(O)CN(c1ccccc1)S(=O)(=O)c1ccccc1[N+](=O)[O-] (stereo not drawn) | 16%
CCOc1c(Nc2cccc(Cl)c2)c(=O)c1=O | 6.24%
CC(=O)c1ccc(N2Cc3ccccc3C2)cc1 | 50.8% (active)
CC(Sc1nncn1C)C(=O)NCCC1=CCCCC1 (stereo not drawn) | -1.74%
COc1ccc(NC(=O)C(Br)C(C)C)cc1 (stereo not drawn) | -6.35%
CCC(Sc1nncn1C)C(=O)Nc1nnc(-c2ccc(Cl)cc2)s1 (stereo not drawn) | 2.15%
Cc1cc(C)nc(S/C=C/C(=O)c2ccccc2)n1 | 93.2% (active)
S=c1[nH]nc(-c2ccco2)n1/N=C/c1ccc(Br)s1 | -5.12%
CCOc1ccccc1Oc1cn[nH]c1-c1ccc(OC)cc1O | 33.5%
CCCCc1ccc(S(N)(=O)=O)cc1 | -10.5%
CCCc1c(-c2ccccc2F)ncn1Cc1ccccc1OC | 2.25%
Clc1ccc2nc(CSc3ccccc3)cn2c1 | 59.6% (active)
O=C(Nc1ccc(Cl)cc1)Nc1ccc(C(=O)N2CCOCC2)cc1 | 79% (active)
O=C(NCC1CCC(C(=O)O)CC1)OCc1ccccc1 (stereo not drawn) | 3.36%
CCCCc1c(-c2ccc(Br)cc2)ncn1CCc1ccccc1OC | 38.9%
CSc1nnc(NC(=O)c2nc(S(=O)(=O)Cc3ccc(C)cc3)ncc2Cl)s1 | 92% (active)
O=C(Nc1ccccc1C(=O)N1CCOCC1)c1ccc(Cl)cc1 | -5.43%
CSc1ccccc1NC(=O)Cc1ccc(Br)cc1 | 4.45%
CCCCC(=O)Nc1c2c(nn1-c1ccc([N+](=O)[O-])cc1)CS(=O)(=O)C2 | -8.65%
O=C(NN=Cc1ccc2c(c1)CCC2)c1ccccc1O | -39.1%
O=C(CSc1cccc2cccnc12)N/N=C/c1cccnc1 | 73.4% (active)
